Source: PubChem (several laboratories)
BoNT-A LC inh2: blocks Botulinum neurotoxin A light chain protease; inhibition, % at 10 µM; multiplex microsphere protease substrate cleavage, flow cytometry; actives 0.17% (n = 360,000); AID 588499; note: plate controls were buffer without enzyme for full effect and enzyme alone for no effect
BoNT F protease: blocks Botulinum neurotoxin F light chain protease; Multiplex microsphere protease cleavage assay, flow cytometry; inhibition, % at 10 µM; AID 588497; actives 0.22% (n = 360,000); in the data active = inhibition above about 35%, passing the limit was not always enough; inconclusive = no clear call, values can overlap the other calls; note: plate controls were buffer without enzyme for full effect and enzyme alone for no effect
Anthrax LF inh2: anthrax lethal factor protease inhibition; actives 0.12% (n = 360,000); multiplex microsphere protease cleavage assay, LF; P15917; inhibition, % at 10 µM; note: plate controls were buffer without enzyme for full effect and enzyme alone for no effect
Target sequence (P15917 whole entry, looked up): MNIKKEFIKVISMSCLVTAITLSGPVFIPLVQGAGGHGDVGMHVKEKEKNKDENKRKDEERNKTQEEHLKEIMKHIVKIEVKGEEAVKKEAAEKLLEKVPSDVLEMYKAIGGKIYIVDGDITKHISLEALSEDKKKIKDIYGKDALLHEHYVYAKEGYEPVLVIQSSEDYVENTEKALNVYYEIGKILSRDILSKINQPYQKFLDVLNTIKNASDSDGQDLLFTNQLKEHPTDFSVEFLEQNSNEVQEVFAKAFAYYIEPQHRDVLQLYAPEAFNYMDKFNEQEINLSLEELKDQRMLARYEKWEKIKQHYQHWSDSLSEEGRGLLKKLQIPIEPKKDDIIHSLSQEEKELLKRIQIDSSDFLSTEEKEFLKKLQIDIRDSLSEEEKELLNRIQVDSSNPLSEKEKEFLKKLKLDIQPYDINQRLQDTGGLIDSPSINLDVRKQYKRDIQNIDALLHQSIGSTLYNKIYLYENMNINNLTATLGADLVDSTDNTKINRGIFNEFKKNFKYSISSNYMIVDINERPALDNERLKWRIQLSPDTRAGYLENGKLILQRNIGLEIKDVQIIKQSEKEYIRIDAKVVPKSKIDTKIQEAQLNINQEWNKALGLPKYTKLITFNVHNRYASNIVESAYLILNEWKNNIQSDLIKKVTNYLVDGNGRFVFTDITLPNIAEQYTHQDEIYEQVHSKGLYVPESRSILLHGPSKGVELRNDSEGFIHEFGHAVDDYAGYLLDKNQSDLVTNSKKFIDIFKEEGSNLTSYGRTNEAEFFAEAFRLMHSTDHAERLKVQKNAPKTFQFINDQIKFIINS
PriA SSB inh: blocks PriA binding to SSB C-terminal tail; actives 0.6% (n = 430,000); AlphaScreen SSBct-PriA binding, biotinylated peptide; inhibition, % at 33 µM; in the data active = inhibition mostly above about 37%, no sharp cut-off; inactive = mostly below about 20%;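 note: plate controls were negative control peptide for no effect and reference peptide for full effect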
Bead autofluor: flagged as autofluorescent in microsphere protease counterscreen; compound autofluorescence counterscreen, microsphere flow cytometry; hits give high values; actives 3.1% (n = 360,000); fluorescence intensity (no concentration beside the values); in the data active = fluorescence intensity above about 16000; inconclusive = no clear call, values can overlap the other calls
Numbers without * were called inactive; ? = inconclusive; · = no result given. The list is not random: actives were taken first. Their share in the collection is about 3.1%. Cut-off read from the data, not from the text of the source, unless noted: active = inhibition above about 30%; inconclusive = no clear call, values can overlap the other calls; inactive = below that.

SMILES	BoNT-A LC inh2	BoNT F protease	Anthrax LF inh2	PriA SSB inh	Bead autofluor
COc1cc(Sc2ccc(C)cc2)c(OC)cc1N	22.5	-48.4	-9.4	78.6*	2436
O=C(NNC(=O)c1ccccc1)c1ccccc1	·	·	·	-5.0	·
FC(F)Oc1ccccc1C=Nn1cnc2ccccc21	·	·	·	-28.3	·
CC(OC(=O)c1cccnc1SCc1cc(=O)n2ccccc2n1)c1ccccn1 (stereo unspecified)	-3.0	-5.0	-3.5	-2.3	16644*
C=CCn1c(SCC(=O)Nc2ccccc2CC)nnc1-c1ccncc1	0.7	0.4	-6.2	6.0	23141*
O=C(NCCCN1CCOCC1)c1c(F)cccc1F	?	-3.8	-0.6	-12.7	21499*
CCS(=O)(=O)c1nc2ccccc2n1CC(=O)N1CCCCC1	1.0	-4.6	-3.8	2.2	4692
CCOC(=O)CSc1ncc(OC)c(Sc2ccc(Cl)cc2)n1	?	0.3	-16.3	-3.7	21505*
CN1CCC(CNC(=O)c2ccc3nsnc3c2)CC1	·	·	·	-2.0	·
Cc1ccc(-c2nnc(SCC(=O)OC(C)C)n2N)cc1	1.2	3.1	5.0	-3.2	9130
Cc1cccc(N2CCN(Cc3ccc4c(c3)OCO4)CC2)c1C	-2.4	-20.8	1.1	-6.5	3995
CC(C)(C)C(=O)CN1CCN(C2c3ccccc3-c3ccccc32)CC1	-5.7	-7.7	-7.5	-6.2	21967*
CCCCOC(=O)c1ccc(NC(=O)c2cc3n(n2)CCCO3)cc1	·	·	·	-3.0	·
COc1cccc(-n2nnc3c(=O)n(CC(=O)NC4CCCC4)cnc32)c1	1.0	0.2	0.4	-19.2	20217*
CC(=O)OCCn1c2nc(=O)[nH]c(=O)c-2nc2cc(C)c(C)cc21	8.1	42.4*	-10.1	-25.8	2682
O=C(Nc1ccn(Cc2c(F)c(F)c(F)c(F)c2F)n1)c1cccc(Cn2cc([N+](=O)[O-])cn2)c1	0.3	-8.2	-4.8	-6.2	7985
N#C/C(C(=O)N1CCCCC1)=C1/S[C@@H](Cc2cccc(Cl)c2Cl)C(=O)N1c1ccccc1	·	·	·	-4.0	·
COC(=O)CCc1c(C)c(C#N)c2nc3ccccc3n2c1N1CCCC1	2.7	2.7	0.3	0.6	22382*
O=C(CSc1ncn[nH]1)N(C1CCCCC1)C1CCCCC1	-1.2	-2.6	1.5	-15.9	20145*
CC12CCC(C(N)=O)(C1Br)C2(C)C (stereo unspecified)	0.1	-0.4	1.4	-11.6	2139
O=C(Cn1c(S(=O)(=O)Cc2ccccc2)nc2ccccc21)N1CCN(c2ccccc2)CC1	·	·	·	54.0*	·
CCc1cccc(C)c1N(C(=O)Cn1c(COC)nc2ccccc21)C(C)COC (stereo unspecified)	0.1	4.9	-4.5	46.4*	3201
Nc1nnc(SCC(=O)N2CCN(c3ccccc3)CC2)n1-c1ccccc1	-0.2	-6.0	-0.4	-17.0	3211
CCCC(=O)Nc1ccc(-c2nc3cc(C)ccc3o2)cc1	0.1	-11.5	-3.0	-12.2	4846
O=C(NC1CCCCC1)N1CCC(c2nc3ccccc3[nH]2)CC1	1.2	2.3	-6.0	-6.8	22032*
SMILES	BoNT-A LC inh2	BoNT F protease	Anthrax LF inh2	PriA SSB inh	Bead autofluor
Cc1nc2c([nH]1)C[C@@H](C(=O)N1CCN(Cc3ccccn3)CC1)CC2	·	·	·	-7.0	·
Cc1cc(C(=O)Nc2ccc(Nc3ccccc3)cc2)ccc1[N+](=O)[O-]	1.5	?	-25.8	54.1*	3154
CCOC(=O)c1cccnc1SCC(=O)N(C)c1ccccc1	1.4	0.1	3.3	8.9	22147*
COc1ccc(CCNC(=O)CSc2cccc3cccnc23)cc1OC	-0.8	-2.0	-10.3	18.7	3304
CC1(C)CC(=O)C(C=NCC2CCCO2)=C(O)C1 (stereo unspecified)	-2.8	-4.8	-2.4	-6.6	25274*
COc1ccccc1CNC(=O)C1CCN(C(=O)N(C)C)CC1	0.3	1.3	-1.5	-8.3	20518*
COc1ccccc1-c1noc(-c2ccccc2C(=O)Nc2ccccc2)n1	1.2	4.8	-1.2	-12.0	4282
CC1(C)NC(=O)N(CC(O)COc2ccccc2C(=O)Nc2ccccc2)C1=O (stereo unspecified)	-2.7	-6.1	-1.8	-4.3	23718*
CC(Cc1ccoc1)NS(=O)(=O)c1cccc2cccnc12 (stereo unspecified)	·	·	·	13.0	·
COc1ccccc1NC(=O)/C(C#N)=C/C=C/c1ccco1	1.0	0.3	-3.4	7.4	22514*
CCCC(=O)Nc1ccc(-c2nc3ccccc3[nH]2)cc1	·	·	·	-11.0	·
CC(=O)c1cccc(OCC(O)CN2CC=C(c3ccccc3)CC2)c1 (stereo unspecified)	?	4.9	3.4	4.5	19622*
COc1ccccc1NC(=O)CSc1nnc(-c2ccc(C)cc2)n1Cc1ccco1	·	·	·	47.5	·
COc1cccc(-n2nnc3c(=O)n(Cc4ccc(Br)cc4)cnc32)c1	-4.6	-6.0	-3.6	-11.4	21527*
